Our source for the Potency values is PubChem BioAssay (NCATS).

Results filed as inconclusive are left out. A call without a number means that no potency is given here. Active and inactive are the calls of the source. Calls follow the shape of the dose curve; as a rule, active = well fitted curve in the direction sought with a large enough effect; inconclusive = small, poorly fitted or top-dose-only effect, or another doubt; inactive = no such curve, though single readings can be large; an effect the other way counts as inactive or inconclusive.

Experiment [1] concerns the target Voltage-gated inwardly rectifying potassium channel KCNH2 (Homo sapiens) (UniProt Q12809). The experiment can be described thus: qHTS Assay for Small Molecule Inhibitors of the Human hERG Channel Activity (AID 588834).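 Also: lower thallium flux fluorescence means stronger hERG block; nearly all actives have a fitted effect of over 50% in size.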 Also: potency is read from the fitted curve at half-maximal effect. The procedure, abridged:
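Homogeneous FluxOR thallium flux assay using hERG-expressing U2OS cells (BacMam). Compound treatment about 10 minutes preceded stimulation; reduced fluorescence taken as channel block.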
In general terms: Quantitative high-throughput screening tests each substance at several concentrations.

The target of experiment [2] is Luciferin 4-monooxygenase (Photinus pyralis) (UniProt P08659). The experiment can be described thus: Biochemical firefly luciferase enzyme assay for NPC (AID 624030).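 Also: purified P. pyralis luciferase at 10 nM with luciferin and ATP substrate; series mostly up to about 59 µM; nearly all actives have a fitted effect of over 70% in size.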 In short, it runs like this:
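Purified P. pyralis luciferase at 10 nM in 50 mM Tris Acetate (final), luminescence read within 5 minutes of enzyme addition to compounds. Activity normalised to PTC124 versus DMSO; concentration-response curves classed by r2, magnitude and activity.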

The nature of experiment [3]: S16 Schwann cell viability assay (CellTiter-Glo assay) (AID 624031).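 Also: cellular ATP luminescence as a viability measure; series mostly up to about 58 µM; nearly all actives have a fitted effect of over 70% in size.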 The procedure, abridged:
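This viability control uses native rat S16 Schwann cells grown in DMEM plus 10% FBS. After a 24 h compound treatment at 37 °C, CellTiter-Glo luminescence reports ATP content, scaled against DMSO-treated and cell-free wells.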
(In ATP-based viability assays light output follows the ATP content of the culture.)

The nature of experiment [4]: S16 Schwann cell PMP22 intronic element firefly luciferase assay (AID 624032). Also: series mostly up to about 58 µM; nearly all actives have a fitted effect of over 30% in size. The procedure, abridged:
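Rat S16 Schwann cells stably carrying firefly luciferase driven by a PMP22 intronic element, in 10% FBS, treated 24 h at 37 C. ONE-Glo luminescence normalized to PTC124 control and DMSO (0%); curves classed by r2, magnitude and activity.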

Chain of Luciferin 4-monooxygenase (Photinus pyralis) (P08659 whole entry, looked up): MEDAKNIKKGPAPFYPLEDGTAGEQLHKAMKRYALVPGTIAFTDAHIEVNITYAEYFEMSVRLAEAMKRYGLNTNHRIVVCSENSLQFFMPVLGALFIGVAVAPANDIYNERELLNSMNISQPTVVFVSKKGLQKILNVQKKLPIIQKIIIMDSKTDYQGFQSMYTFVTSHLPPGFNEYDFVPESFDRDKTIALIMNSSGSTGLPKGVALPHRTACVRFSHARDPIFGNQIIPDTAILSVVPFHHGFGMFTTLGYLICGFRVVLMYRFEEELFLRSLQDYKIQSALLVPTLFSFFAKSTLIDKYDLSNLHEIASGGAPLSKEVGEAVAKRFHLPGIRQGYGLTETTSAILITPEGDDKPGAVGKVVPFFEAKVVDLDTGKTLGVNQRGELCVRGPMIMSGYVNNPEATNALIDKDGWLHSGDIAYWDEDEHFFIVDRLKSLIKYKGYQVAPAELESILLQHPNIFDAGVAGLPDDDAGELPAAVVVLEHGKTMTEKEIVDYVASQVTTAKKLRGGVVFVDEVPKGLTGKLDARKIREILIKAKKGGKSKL
Chain of Voltage-gated inwardly rectifying potassium channel KCNH2 (Homo sapiens) (Q12809 whole entry, looked up): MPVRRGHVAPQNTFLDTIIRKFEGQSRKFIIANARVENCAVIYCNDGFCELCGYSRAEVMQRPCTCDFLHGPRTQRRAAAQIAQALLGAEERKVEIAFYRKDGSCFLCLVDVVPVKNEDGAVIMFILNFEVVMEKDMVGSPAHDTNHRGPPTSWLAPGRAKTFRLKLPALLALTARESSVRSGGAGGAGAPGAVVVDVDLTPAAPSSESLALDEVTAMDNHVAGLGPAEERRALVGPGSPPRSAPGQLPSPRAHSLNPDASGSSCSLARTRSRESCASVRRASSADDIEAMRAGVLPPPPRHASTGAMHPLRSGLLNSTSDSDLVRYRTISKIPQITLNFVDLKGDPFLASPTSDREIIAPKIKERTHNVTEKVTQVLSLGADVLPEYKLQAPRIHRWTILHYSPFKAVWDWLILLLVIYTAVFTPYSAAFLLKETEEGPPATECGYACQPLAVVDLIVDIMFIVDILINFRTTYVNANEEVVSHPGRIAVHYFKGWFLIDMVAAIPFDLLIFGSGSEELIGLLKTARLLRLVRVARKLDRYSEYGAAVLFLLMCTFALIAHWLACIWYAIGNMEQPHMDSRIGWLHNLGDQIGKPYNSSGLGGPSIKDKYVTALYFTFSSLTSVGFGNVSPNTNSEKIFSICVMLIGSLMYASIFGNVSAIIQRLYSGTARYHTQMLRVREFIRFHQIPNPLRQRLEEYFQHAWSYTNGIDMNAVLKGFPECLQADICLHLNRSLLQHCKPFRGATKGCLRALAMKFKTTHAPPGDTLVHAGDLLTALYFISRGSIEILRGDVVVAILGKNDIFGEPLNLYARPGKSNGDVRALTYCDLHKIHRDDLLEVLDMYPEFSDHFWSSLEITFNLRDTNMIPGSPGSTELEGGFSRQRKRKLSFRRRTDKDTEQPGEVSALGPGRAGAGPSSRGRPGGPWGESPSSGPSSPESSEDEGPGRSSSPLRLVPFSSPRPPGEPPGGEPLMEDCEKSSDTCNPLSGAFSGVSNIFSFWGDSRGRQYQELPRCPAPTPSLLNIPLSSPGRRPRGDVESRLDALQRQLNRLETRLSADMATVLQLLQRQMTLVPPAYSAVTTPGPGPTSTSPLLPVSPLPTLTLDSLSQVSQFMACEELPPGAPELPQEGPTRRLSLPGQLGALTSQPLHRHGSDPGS

Consider `CN1CCCCC1CCN1c2ccccc2Sc2ccc(S(C)=O)cc21` (stereo not given), for which the Potency result in experiment [1], in experiment [2] and in experiment [3] was “inactive” in each case. With `COC(=O)[C@H]1[C@H]2C[C@@H]3c4[nH]c5cc(OC)ccc5c4CCN3C[C@H]2C[C@@H](OC(=O)COc2ccc(OC)cc2)[C@@H]1OC`, the Potency in experiment [1] was 0.141 µM (active). For `Cc1cc(O)cc2c1O[C@](C)(CCC[C@H](C)CCC[C@H](C)CCCC(C)C)CC2`, the Potency result in experiment [1], in experiment [2] and in experiment [3] was “inactive” each time. As for `O=Cc1ccccc1C=O`, the Potency entry in experiment [1] and in experiment [2] was “inactive” each time. Consider `CC1(C)S[C@@H]2[C@H](NC(=O)Cc3ccccc3)C(=O)N2[C@H]1C(=O)O` (tested in a mixture with another compound), for which the Potency result in experiment [1] was “inactive”. Consider `Cc1ncc([N+](=O)[O-])n1CC(O)CCl` (stereo not given), for which the Potency result in experiment [1] is “inactive”. In the case of `[O-][n+]1cccc(CO)c1`, the Potency result in experiment [1] and in experiment [2] was “inactive” in each case.

With `CN(N=O)C(=O)N[C@@H]1[C@@H](O)[C@H](O)[C@@H](CO)O[C@@H]1O`, the Potency result in experiment [1] is “inactive”. The same measure, in the same setting: for `C[C@]12CC[C@@H]3c4ccc(O)cc4CC[C@H]3[C@@H]1CC[C@@H]2OC(=O)CCC1CCCC1` the value was “inactive”; for `OCC(CO)N[C@H]1C[C@](O)(CO)[C@@H](O)[C@H](O)[C@H]1O`, “inactive”.

On to `CCC(=O)c1ccc(O)cc1`, for which the Potency result in experiment [1], in experiment [2] and in experiment [3] was “inactive” each time. Consider `O=C(Oc1ccccc1C(=O)O)c1ccccc1O`, for which the Potency entry in experiment [1], in experiment [2] and in experiment [3] was “inactive” throughout. On to `CC(=O)Oc1c(C)c(C)c2c(c1C)CC[C@@](C)(CCC[C@H](C)CCC[C@H](C)CCCC(C)C)O2`, for which the Potency entry in experiment [1] and in experiment [2] was “inactive” throughout.

Regarding `OC[C@H]1O[C@@H](O[C@@H]2[C@@H](CO)O[C@](O)(CO)[C@H]2O)[C@H](O)[C@@H](O)[C@H]1O`, the Potency result in experiment [1] was “inactive”. For the molecule `CCN(CC)C(=O)Nc1ccc(OCC(O)CNC(C)(C)C)c(C(C)=O)c1` (stereo not given), the Potency result in experiment [1] was “inactive”. Turning to `CCCCCCCCCCCCCCCCCCOCC(O)CO` (stereo not given), the Potency entry in experiment [1], in experiment [2] and in experiment [3] was “inactive” throughout. On to `c1ccc2c(CC3=NCCN3)cccc2c1`, for which the Potency entry in experiment [1] and in experiment [2] was “inactive” each time. For the molecule `N[C@H]1C(O)O[C@H](CO)[C@@H](O)[C@@H]1O` (stereo not given in full), in experiment [1], the Potency entry is “inactive”. Consider `C[C@H]1O[C@H](O[C@H]2[C@H](O)[C@@H](O)[C@@H](O[C@H]3[C@H](O)[C@@H](O)[C@H](O)O[C@@H]3CO)O[C@@H]2CO)[C@H](O)[C@@H](O)[C@@H]1N[C@H]1C=C(CO)[C@@H](O)[C@H](O)[C@H]1O`, for which, in experiment [1], the Potency result is “inactive”.

Consider `CO/N=C(\C(=O)N[C@@H]1C(=O)N2C(C(=O)O)=C(CSc3nc(=O)c(O)nn3C)CS[C@H]12)c1csc(N)n1`, for which, in experiment [1], the Potency result is “inactive”. The same measure, in the same setting: for `CC1CC(OC(=O)C(O)c2ccccc2)CC(C)(C)N1C` (stereo not given) the value was “inactive”. Consider `CCOC(CN1CCN(CC(C)C(=O)c2ccccc2)CC1)c1ccccc1` (stereo not given), for which the Potency in experiment [1] was 12.6 µM (active). Further, the Potency result in experiment [2] is “inactive”. With `C=CCn1c(=O)n([C@@H]2O[C@H](CO)[C@@H](O)[C@H]2O)c2nc(N)[nH]c(=O)c21`, the Potency entry in experiment [1] is “inactive”. In the case of `CN(C)CCCO[C@@H]1[C@H]2OC(C)(C)O[C@H]2O[C@@H]1C(O)CO` (stereo not given in full), in experiment [1], the Potency entry was “inactive”. Still for that read-out and setting: as for `CN1CCOC(c2ccccc2)c2ccccc2C1` (stereo not given), the entry is “inactive”. For `C/C(=C(\CCOP(=O)(O)O)SC(=O)c1ccccc1)N(C=O)Cc1cnc(C)nc1N`, the Potency result in experiment [1] is “inactive”. With `N[C@@H](CSSC[C@H](N)C(=O)O)C(=O)O`, in experiment [1], the Potency result is “inactive”. The same measure, in the same setting: as for `O=C1Nc2ccc(Cl)cc2[C@@](C#CC2CC2)(C(F)(F)F)O1`, the entry is “inactive”. Take `CC(=O)Oc1ccc(C2(c3ccc(OC(C)=O)cc3)C(=O)Nc3ccccc32)cc1`: the Potency entry in experiment [1], in experiment [2] and in experiment [3] was “inactive” throughout. Consider `Oc1cn2c(n1)Nc1ccc(Cl)c(Cl)c1C2`, for which the Potency result in experiment [1], in experiment [2] and in experiment [3] was “inactive” each time. As for `Cc1ccc2nc(N)[nH]c(=O)c2c1Sc1ccncc1`, the Potency entry in experiment [1], in experiment [2] and in experiment [3] was “inactive” in each case. For the molecule `CC1=C(C/C=C(\C)CCC[C@H](C)CCC[C@H](C)CCCC(C)C)C(=O)c2ccccc2C1=O`, the Potency entry in experiment [1] was “inactive”. As for `N[C@H](C(=O)O)c1ccc(O)cc1`, the Potency entry in experiment [1] was “inactive”. Still for that read-out and setting: for `C[C@@H](O)[C@H](N)C(=O)O` the value was “inactive”; for `CC1(C)Oc2ccc(C#N)cc2[C@@H](N2CCCC2=O)[C@@H]1O`, “inactive”; for `CS(=O)(=O)c1ccc([C@@H](O)[C@@H](CF)NC(=O)C(Cl)Cl)cc1`, “inactive”. Take `NS(=O)(=O)c1cc2c(cc1Cl)NC(CSCc1ccccc1)=NS2(=O)=O`: the Potency entry in experiment [1], in experiment [2], in experiment [3] and in experiment [4] was “inactive” in each case. Take `COc1ccc(S(=O)(=O)Nc2nnc(CC(C)C)s2)cc1`: the Potency result in experiment [1], in experiment [2], in experiment [3] and in experiment [4] was “inactive” each time.

In the case of `O=c1cc[nH]c(=S)[nH]1`, the Potency result in experiment [1], in experiment [2], in experiment [3] and in experiment [4] was “inactive” each time. In the case of `CC(C)(C)NCC(O)COc1ccc(NC(=O)NC2CCCCC2)cc1` (stereo not given), the Potency result in experiment [1], in experiment [2], in experiment [3] and in experiment [4] was “inactive” throughout. As to `COc1cc(C(=O)N2CCOCC2)cc(OC)c1OC`, the Potency result in experiment [1], in experiment [2], in experiment [3] and in experiment [4] was “inactive” in each case. As for `O=c1cc(CO)occ1O`, the Potency entry in experiment [1], in experiment [2] and in experiment [3] was “inactive” in each case.
